Experimental data: the supplement of paper PMC12645437, “Orthogonal IMiD-Degron Pairs Induce Selective Protein Degradation in Cells” (ACS Chemical Biology, 2025)
Over roughly 8,300 sequences, “log2 fold change of degron read counts, EGFP-low vs EGFP+ sorted cells (limma voom), compound-induced degradation” has its median near -1.1; the highest 2% begin near 3.2. This excerpt belongs to a sample that is enriched for the highest values.

T1: CRBN, Q96SW2
T1 chain: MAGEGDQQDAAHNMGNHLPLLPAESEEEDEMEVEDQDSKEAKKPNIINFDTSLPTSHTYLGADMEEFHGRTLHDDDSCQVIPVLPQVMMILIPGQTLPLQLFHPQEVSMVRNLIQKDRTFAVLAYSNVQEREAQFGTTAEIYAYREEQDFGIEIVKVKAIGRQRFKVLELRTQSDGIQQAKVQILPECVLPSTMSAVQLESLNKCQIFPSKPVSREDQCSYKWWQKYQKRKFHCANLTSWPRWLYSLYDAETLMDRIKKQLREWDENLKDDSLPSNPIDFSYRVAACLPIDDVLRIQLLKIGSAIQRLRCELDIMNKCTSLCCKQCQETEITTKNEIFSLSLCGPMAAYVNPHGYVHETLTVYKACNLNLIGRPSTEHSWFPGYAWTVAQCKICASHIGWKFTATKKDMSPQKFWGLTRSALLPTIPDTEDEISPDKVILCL


Target: T1, CRBN, Q96SW2
Assay: log2 fold change of degron read counts, EGFP-low vs EGFP+ sorted cells (limma voom), compound-induced degradation; higher = more compound-induced degradation of the degron-EGFP fusion; degrons are variants of IKZF1/3 zinc finger 2; compound dose not given here
Conditions: Jurkat, 18 h
[1] = compound: compound 19 (5-tert-butyl-thalidomide)
[2] = compound: compound 22 (5-morpholino-thalidomide)
[3] = compound: compound 33 (diphenyl IMiD analogue)
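Note: pooled lentiviral library of zinc finger degron-EGFP fusions in mCherry-positive Jurkat cells, FACS-sorted after compound exposure, with degron abundance counted by next-generation sequencing.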

Row | Sequence | log2 fold change of degron read counts [1] | log2 fold change of degron read counts [2] | log2 fold change of degron read counts [3] | log2 fold change of degron read counts (compound: thalidomide)
1 | FFCSVCGHHFTQKGNLLRHIKL [46F_47F_49S_50V_52G_53H_54H_55F_67L_, Q9UKT9] | -2.1 | -2.74 | -2.17 | -1.83
2 | FCCNQCGHNFTQKGNLLRHIKL [46F_47C_49N_50Q_52G_53H_54N_55F_67L_, Q9UKT9] | -2.54 | -3.15 | -2.94 | -2.37
3 | FHCPVCGAMFTQKGNLLRHIKL [46F_47H_49P_50V_52G_53A_54M_55F_67L_, Q9UKT9] | 1.4 | 1.46 | 1.42 | -0.0518
4 | FYCNQCGRRFTQKGNLLRHIKL [46F_47Y_49N_50Q_52G_53R_54R_55F_67L_, Q9UKT9] | -2.62 | -2.54 | -2.6 | -2.29
5 | LFCPICGFVCTQKGNLLRHIKL [46L_47F_49P_50I_52G_53F_54V_55C_67L_, Q9UKT9] | 3.02 | 2.99 | 1.66 | 1.45
6 | FLCNVCGAQFTQKGNLLRHIKL [46F_47L_49N_50V_52G_53A_54Q_55F_67L_, Q9UKT9] | -2.31 | -2.24 | -0.00793 | -0.809
7 | FVCPVCGALFTQKGNLLRHIKL [46F_47V_49P_50V_52G_53A_54L_55F_67L_, Q9UKT9] | -1.75 | 0.353 | 1.26 | 0.951
8 | FRCPVCGARFTQKGNLLRHIKL [46F_47R_49P_50V_52G_53A_54R_55F_67L_, Q9UKT9] | -1.26 | -1.08 | -0.255 | 0.153
9 | FFCPVCGALFTQKGNLLRHIKL [46F_47F_49P_50V_52G_53A_54L_55F_67L_, Q9UKT9] | 1.62 | 1.64 | 1.45 | 0.0806
10 | FTCPVCGARFTQKGNLLRHIKL [46F_47T_49P_50V_52G_53A_54R_55F_67L_, Q9UKT9] | 0.934 | 2.59 | 1.76 | 2.95
11 | FGCPVCGARFTQKGNLLRHIKL [46F_47G_49P_50V_52G_53A_54R_55F_67L_, Q9UKT9] | 3.6 | 2.1 | -0.116 | 1.03
12 | FKCPVCGARFTQKGNLLRHIKL [46F_47K_49P_50V_52G_53A_54R_55F_67L_, Q9UKT9] | -1.78 | -2.92 | -2.71 | -1.48
13 | FLCPVCGARFTQKGNLLRHIKL [46F_47L_49P_50V_52G_53A_54R_55F_67L_, Q9UKT9] | -0.179 | -0.342 | 0.651 | 1.68
14 | FVCPVCGADFTQKGNLLRHIKL [46F_47V_49P_50V_52G_53A_54D_55F_67L_, Q9UKT9] | -0.973 | 0.651 | 1 | 1.76
15 | FCCPVCGADFTQKGNLLRHIKL [46F_47C_49P_50V_52G_53A_54D_55F_67L_, Q9UKT9] | 0.844 | 0.509 | 1.45 | 0.741
